Activity calls are given as the source filed them.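 The calls were made as follows: active = Inhibition of the Kir2.1 potassium channel over 30% at some tested dose, plus a fitted dose response curve; inactive = no Kir2.1 inhibition at any dose, or no curve fitted.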
Target: Inward rectifier potassium channel 2 (Mus musculus) (UniProt P35561)
Test: off-target blockade of inward rectifier Kir2.1 – cell-based, FluxOR thallium flux, CRC round 2, selectivity assay for KCNK9 inhibitor project, SAR follow-up (AID 540321)

Inward rectifier potassium channel 2 (Mus musculus), sequence (P35561 whole entry, looked up): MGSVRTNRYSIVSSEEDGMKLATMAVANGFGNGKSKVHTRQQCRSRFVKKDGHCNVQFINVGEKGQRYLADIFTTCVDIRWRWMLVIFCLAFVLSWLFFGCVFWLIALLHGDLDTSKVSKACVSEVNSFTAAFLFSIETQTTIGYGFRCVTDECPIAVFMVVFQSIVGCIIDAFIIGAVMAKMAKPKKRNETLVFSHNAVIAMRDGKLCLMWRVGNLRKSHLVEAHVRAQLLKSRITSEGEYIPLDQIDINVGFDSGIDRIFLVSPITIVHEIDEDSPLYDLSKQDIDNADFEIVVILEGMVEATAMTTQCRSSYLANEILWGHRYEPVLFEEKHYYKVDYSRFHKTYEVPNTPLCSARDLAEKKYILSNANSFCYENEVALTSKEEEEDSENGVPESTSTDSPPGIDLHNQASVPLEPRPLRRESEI

Compound | outcome
Cc1cccc(C(=O)Nc2cccc(NC(=O)c3cccs3)c2)c1 | inactive
CCOc1ccccc1NC(=O)c1cccc(NC(=O)c2ccccc2)c1 | inactive
COc1ccccc1C(=O)Nc1cccc(NC(=O)c2ccccc2)c1 | inactive
CC(C1CC2CCC1C2)n1c(-c2ccsc2)n[nH]c1=S (configuration not stated) | inactive
CC(C1CC2CCC1C2)n1c(C2CCOC2)n[nH]c1=S (configuration not stated) | inactive
CCOc1ccccc1C(=O)Nc1cccc(NC(=O)c2ccccc2C(F)(F)F)c1 | inactive
O=C(Nc1cccc(NC(=O)c2cccnc2)c1)c1ccccc1 | inactive
CCOc1ccccc1NC(=O)c1cccc(NC(=O)C2CCOC2)c1 (configuration not stated) | inactive
Cc1cccc(C(=O)Nc2cccc(NC(=O)c3ccc(C(F)(F)F)cc3)c2)c1 | inactive
CCOc1ccccc1NC(=O)c1cccc(NC(=O)c2ccc(C(F)(F)F)cc2)c1 | inactive
COc1ccccc1NC(=O)c1cccc(NC(=O)CC2CCCC2)c1 | inactive
COc1ccc(-c2n[nH]c(=S)n2C(C)C2CC3CCC2C3)cc1 (configuration not stated) | inactive
O=C(Nc1cccc(NC(=O)c2ccco2)c1)c1ccccc1 | inactive
Cc1cccc(C(=O)Nc2cccc(NC(=O)c3ccc(C(C)(C)C)cc3)c2)c1 | inactive
O=C(Nc1cccc(NC(=O)c2ccc(Cl)cc2)c1)c1ccccc1 | inactive
CCOc1ccccc1NC(=O)c1cccc(NC(=O)c2cccc(OC)c2)c1 | inactive
CCOc1ccccc1NC(=O)c1cccc(NC(=O)c2ccc(C)cc2)c1 | inactive
O=C(Nc1cccc(NC(=O)c2cccc(C(F)(F)F)c2)c1)c1ccccc1 | inactive
Cc1cccc(C(=O)Nc2cccc(NC(=O)c3ccccc3C(C)C)c2)c1 | inactive
O=C(Nc1cccc(NC(=O)c2ccccc2)c1)c1ccccc1 | inactive
Cc1cccc(C(=O)Nc2cccc(NC(=O)c3cccc(C(F)(F)F)c3)c2)c1 | inactive
Cc1cccc(C(=O)Nc2cccc(NC(=O)c3ccccc3Cl)c2)c1 | inactive
Cc1cccc(C(=O)Nc2cccc(NC(=O)C3CCCCC3)c2)c1 | inactive
COc1ccccc1C(=O)Nc1cccc(NC(=O)c2ccccc2OC)c1 | inactive
O=C(Nc1cccc(NC(=O)c2ccsc2)c1)c1ccccc1 | inactive
O=C(Nc1ccccc1Cl)c1cccc(NC(=O)C2CCCC2)c1 | inactive

Compound | outcome
O=C(Nc1cccc(NC(=O)c2ccccn2)c1)c1ccccc1 | inactive
Cc1cccc(-c2n[nH]c(=S)n2C(C)C2CC3CCC2C3)c1 (configuration not stated) | inactive
O=C(Nc1cccc(NC(=O)c2ccc(F)cc2)c1)c1ccccc1 | inactive
Cc1cccc(C(=O)Nc2cccc(NC(=O)c3ccccc3OCC(C)C)c2)c1 | inactive
Cc1ccc(-c2n[nH]c(=S)n2C(C)C2CC3CCC2C3)cc1 (configuration not stated) | inactive
Cc1cccc(C(=O)Nc2cccc(NC(=O)c3ccc(Cl)cc3)c2)c1 | inactive
CC(C1CC2CCC1C2)n1c(-c2ccccc2Cl)n[nH]c1=S (configuration not stated) | inactive
CCOc1ccccc1NC(=O)c1cccc(NC(=O)C2CCCCC2)c1 | inactive
CCOc1ccccc1NC(=O)c1cccc(NC(=O)C2CCCO2)c1 (configuration not stated) | inactive
CC(C1CC2CCC1C2)n1c(-c2cccc(Cl)c2)n[nH]c1=S (configuration not stated) | inactive
COc1ccccc1NC(=O)c1cccc(NC(=O)C2CCCC2)c1 | inactive
O=C(Nc1cccc(NC(=O)c2cccc(Cl)c2)c1)c1ccccc1 | inactive
Cc1cccc(C(=O)Nc2ccccc2NC(=O)c2ccccc2)c1 | inactive
Cc1cccc(C(=O)Nc2cccc(NC(=O)c3ccc(N(C)C)cc3)c2)c1 | inactive
COc1cccc(-c2n[nH]c(=S)n2C(C)C2CC3CCC2C3)c1 (configuration not stated) | inactive
COc1ccccc1C(=O)Nc1cccc(NC(=O)c2cccc(C)c2)c1 | inactive
Cc1cccc(C(=O)Nc2cccc(NC(=O)c3ccccc3C)c2)c1 | inactive
CCOc1ccccc1NC(=O)c1cccc(NC(=O)C2CC2)c1 | inactive
CCOc1ccccc1NC(=O)c1cccc(NC(=O)c2ccccc2C(F)(F)F)c1 | inactive
Cc1cccc(C(=O)Nc2cccc(NC(=O)c3cccc(Cl)c3)c2)c1 | inactive
O=C(Nc1cccc(NC(=O)c2ccccc2C(F)(F)F)c1)c1ccccc1 | inactive
COc1ccc(C(=O)Nc2cccc(NC(=O)c3cccc(C)c3)c2)cc1 | inactive
O=C(Nc1cccc(NC(=O)c2cccc(F)c2)c1)c1ccccc1 | inactive
COc1ccccc1NC(=O)c1cccc(NC(=O)c2ccccc2)c1 | inactive
Cc1cccc(S(=O)(=O)Nc2cccc(NC(=O)c3ccccc3)c2)c1 | inactive
CCOc1ccccc1NC(=O)c1cccc(NC(=O)c2ccc(Cl)cc2)c1 | inactive
